Results from PubChem BioAssay (Tox21).
Several values for one entry are separate records, joined by “and”; a condition that tells them apart may be missing. Equal values may be shown once. Results filed as inconclusive are left out. Where a call stands in place of a potency, no number is given. More than one record can exist for a structure, and the calls need not agree. Activity calls are given as the source filed them. Unless noted, calls come from the whole dose curve; as a rule, active = well fitted curve in the direction sought with a large enough effect in the repeat runs; inconclusive = weak or mixed curves; inactive = no such curve, though single readings can be large; an effect the other way counts as inactive or inconclusive.

Tests used:
[1] = qHTS assay to identify small molecule antagonists of the glucocorticoid receptor (GR) signaling pathway - cell viability counter screen (AID 720693); note: nearly all actives have a fitted effect of over 55% in size
[2] = qHTS assay for identifying genotoxic compounds that show differential cytotoxicity against isogenic chicken DT40 cell lines with known DNA damage response pathways - Rev3 mutant cell line (AID 743014); note: nearly all actives have a fitted effect of over 55% in size
[3] = qHTS assay for identifying genotoxic compounds that show differential cytotoxicity against isogenic chicken DT40 cell lines with known DNA damage response pathways - Rad54/Ku70 mutant cell line (AID 743015); note: nearly all actives have a fitted effect of over 60% in size; note: potency is the fitted concentration of half-maximal effect
[4] = qHTS assay to identify small molecule antagonists of the androgen receptor (AR) signaling pathway - cell viability counter screen (AID 743033; note: nearly all actives have a fitted effect of over 45% in size)
[5] = qHTS assay to identify small molecule antagonists of the androgen receptor (AR) signaling pathway using the MDA cell line - cell viability counter screen (AID 743041; note: nearly all actives have a fitted effect of over 45% in size)
How it was run: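 R1881-driven MDA-kb2 AR-luc cells, 3,000/well, were dosed with library compounds for 16 h; cell health came from CellTiter-Fluor fluorescence in the reporter wells.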

[6] = qHTS assay to identify small molecule antagonists of the thyroid receptor (TR) signaling pathway - cell viability counter screen (AID 743064); note: nearly all actives have a fitted effect of over 50% in size
How it was run: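 Counter screen for cytotoxicity: compound plus T3 (1 nM final) on GH3.TRE-Luc cells, 23.5 h at 37 °C, then fluorescence viability readout with CellTiter-Fluor.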

[7] = system: thyroid hormone receptor (rat, GH3 cells); assay: qHTS assay to identify small molecule agonists of the thyroid receptor (TR) signaling pathway (AID 743066; calls by dose curve; note: potency is the fitted concentration of half-maximal effect)
[8] = qHTS assay to identify small molecule antagonists of the estrogen receptor alpha (ER-alpha) signaling pathway - cell viability counter screen (AID 743074; calls by dose curve;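 note: HEK293 cells carrying ER-alpha-UAS-bla reporter stimulated with 17beta-estradiol; nearly all actives have a fitted effect of over 45% in size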)
[9] = qHTS assay to identify small molecule antagonists of the estrogen receptor alpha (ER-alpha) signaling pathway using the BG1 cell line - cell viability counter screen (AID 743081);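 note: compound given together with 17beta-estradiol as the ER stimulus; series mostly up to about 70 µM; nearly all actives have a fitted effect of over 45% in size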
Aromatase (Homo sapiens) = Aromatase (Homo sapiens) (UniProt P11511); assay: qHTS assay to identify aromatase inhibitors (AID 743083); note: series mostly up to about 70 µM; nearly all actives have a fitted effect of over 55% in size
[10] = qHTS assay to identify aromatase inhibitors - cell viability counter screen (AID 743084);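 note: cells stimulated with testosterone during compound exposure; nearly all actives have a fitted effect of over 55% in size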
[11] = qHTS assay for identifying genotoxic compounds that show differential cytotoxicity against isogenic chicken DT40 cell lines with known DNA damage response pathways - wild type cell line (AID 743012); note: nearly all actives have a fitted effect of over 60% in size
How it was run: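 Wild type DT40, 300 cells/well, ~0.5 h settle at 37 C/5% CO2; compounds in DMSO added by pintool; 40 h at 37 C/5% CO2; CellTiter-Glo, 30 min RT; luminescence.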

[12] = qHTS assay to identify small molecule antagonists of the thyroid receptor (TR) signaling pathway (AID 743065); note: nearly all actives have a fitted effect of over 55% in size; note: potency is the fitted concentration of half-maximal effect
How it was run: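 Antagonism measured as loss of luciferase signal in GH3 cells stably carrying a TRE-luciferase reporter, co-treated with compound and T3 (1 nM final) for 23.5 h at 37 C. Viability was read in the same well by CellTiter-Fluor.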

[13] = biological target: Estrogen receptor (Homo sapiens) (UniProt P03372); assay: qHTS assay to identify small molecule antagonists of the estrogen receptor alpha (ER-alpha) signaling pathway (AID 743069; active = well fitted curve in the direction sought with a large enough effect in the signal ratio in the repeat runs, not every such curve was filed as active; the % refers to the signal ratio)
How it was run: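 Compound effects are measured against 17beta-estradiol stimulation in HEK293 cells with a UAS-controlled beta-lactamase reporter for ER-alpha. Exposure lasts 18 hr at 37C; LiveBLAzer B/G FRET substrate follows for 2 hr at room temperature.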

[14] = biological target: Estrogen receptor (Homo sapiens) (UniProt P03372); assay: qHTS assay to identify small molecule agonists of the estrogen receptor alpha (ER-alpha) signaling pathway (AID 743075; calls by dose curve)
[15] = biological target: Estrogen receptor (Homo sapiens) (UniProt P03372); assay: qHTS assay to identify small molecule agonists of the estrogen receptor alpha (ER-alpha) signaling pathway using the BG1 cell line (AID 743079); note: nearly all actives have a fitted effect of over 20% in size
[16] = qHTS assay to identify small molecule antagonists of the estrogen receptor alpha (ER-alpha) signaling pathway using the BG1 cell line (AID 743080; calls by dose curve;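 note: BG1 cells stimulated with 17beta-estradiol alongside compound; series mostly up to about 70 µM; nearly all actives have a fitted effect of over 25% in size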)
How it was run: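 Luciferase inhibition measured with ONE-Glo after 30 min at RT in BG1Luc4E2 cells given test compounds and 17beta-estradiol for 21.5 h at 37 C; CellTiter-Fluor viability read in the same wells beforehand.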

[17] = biological target: Androgen receptor (Homo sapiens) (UniProt P10275); assay: qHTS assay to identify small molecule antagonists of the androgen receptor (AR) signaling pathway (AID 743035; active = well fitted inhibition curve with a large enough effect in the signal ratio in the repeat runs, not every such curve was filed as active; the % refers to the signal ratio)
How it was run: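 Fluorescence from a beta-lactamase FRET substrate (LiveBLAzer B/G, 2 h, room temperature) measured inhibition of R1881-stimulated signaling in GeneBLAzer AR-UAS-bla HEK293 cells exposed to compound for 16 h at 37C.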

[18] = biological target: Androgen receptor (Homo sapiens) (UniProt P10275); assay: qHTS assay to identify small molecule antagonists of the androgen receptor (AR) signaling pathway using the MDA cell line (AID 743042; note: nearly all actives have a fitted effect of over 55% in size)
How it was run: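 Antagonist mode: compounds plus R1881 agonist added to MDA-kb2 AR-luc cells, incubated 16 h at 37C. Luciferase reporter luminescence quantified, with multiplexed CellTiter-Fluor readout for cell viability.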

Chain of Androgen receptor (Homo sapiens) (P10275 whole entry, looked up): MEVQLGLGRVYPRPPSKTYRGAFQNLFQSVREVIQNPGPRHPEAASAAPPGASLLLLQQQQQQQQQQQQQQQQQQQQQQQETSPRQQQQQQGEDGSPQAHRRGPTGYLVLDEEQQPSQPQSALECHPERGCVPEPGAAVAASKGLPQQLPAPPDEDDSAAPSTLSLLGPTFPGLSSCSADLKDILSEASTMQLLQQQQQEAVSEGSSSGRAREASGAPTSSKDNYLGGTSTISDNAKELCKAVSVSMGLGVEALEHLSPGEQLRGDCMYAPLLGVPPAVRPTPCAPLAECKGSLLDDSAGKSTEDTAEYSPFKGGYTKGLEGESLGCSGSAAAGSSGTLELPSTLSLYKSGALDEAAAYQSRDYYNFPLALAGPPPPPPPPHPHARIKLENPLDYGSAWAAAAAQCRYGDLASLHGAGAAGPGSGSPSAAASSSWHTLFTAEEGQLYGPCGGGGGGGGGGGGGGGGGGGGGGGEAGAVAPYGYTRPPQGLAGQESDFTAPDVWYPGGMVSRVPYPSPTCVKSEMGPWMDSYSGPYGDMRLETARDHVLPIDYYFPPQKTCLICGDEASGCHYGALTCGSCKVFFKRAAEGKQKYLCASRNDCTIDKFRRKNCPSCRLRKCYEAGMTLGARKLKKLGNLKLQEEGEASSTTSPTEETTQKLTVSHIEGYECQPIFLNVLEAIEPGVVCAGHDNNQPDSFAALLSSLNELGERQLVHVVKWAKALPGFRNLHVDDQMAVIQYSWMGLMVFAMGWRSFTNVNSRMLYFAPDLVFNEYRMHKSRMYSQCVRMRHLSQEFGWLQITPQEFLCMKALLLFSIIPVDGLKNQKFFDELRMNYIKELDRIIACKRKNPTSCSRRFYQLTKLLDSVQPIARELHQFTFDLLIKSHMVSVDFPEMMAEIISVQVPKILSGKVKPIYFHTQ
Chain of Aromatase (Homo sapiens) (P11511 whole entry, looked up): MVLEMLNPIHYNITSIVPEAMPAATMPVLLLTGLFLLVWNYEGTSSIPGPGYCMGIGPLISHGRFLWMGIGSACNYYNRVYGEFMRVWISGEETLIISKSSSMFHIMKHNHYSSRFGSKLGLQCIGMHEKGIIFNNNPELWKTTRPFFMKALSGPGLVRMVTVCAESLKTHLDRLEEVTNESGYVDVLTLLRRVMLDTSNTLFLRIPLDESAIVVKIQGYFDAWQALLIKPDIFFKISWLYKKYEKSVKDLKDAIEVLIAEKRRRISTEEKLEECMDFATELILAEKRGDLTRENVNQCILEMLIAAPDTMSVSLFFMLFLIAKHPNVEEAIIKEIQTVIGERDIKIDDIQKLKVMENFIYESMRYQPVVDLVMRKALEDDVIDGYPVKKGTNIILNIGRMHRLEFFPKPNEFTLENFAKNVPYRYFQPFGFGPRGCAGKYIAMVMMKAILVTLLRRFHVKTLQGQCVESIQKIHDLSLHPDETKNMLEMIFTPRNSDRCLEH
Chain of Estrogen receptor (Homo sapiens) (P03372 whole entry, looked up): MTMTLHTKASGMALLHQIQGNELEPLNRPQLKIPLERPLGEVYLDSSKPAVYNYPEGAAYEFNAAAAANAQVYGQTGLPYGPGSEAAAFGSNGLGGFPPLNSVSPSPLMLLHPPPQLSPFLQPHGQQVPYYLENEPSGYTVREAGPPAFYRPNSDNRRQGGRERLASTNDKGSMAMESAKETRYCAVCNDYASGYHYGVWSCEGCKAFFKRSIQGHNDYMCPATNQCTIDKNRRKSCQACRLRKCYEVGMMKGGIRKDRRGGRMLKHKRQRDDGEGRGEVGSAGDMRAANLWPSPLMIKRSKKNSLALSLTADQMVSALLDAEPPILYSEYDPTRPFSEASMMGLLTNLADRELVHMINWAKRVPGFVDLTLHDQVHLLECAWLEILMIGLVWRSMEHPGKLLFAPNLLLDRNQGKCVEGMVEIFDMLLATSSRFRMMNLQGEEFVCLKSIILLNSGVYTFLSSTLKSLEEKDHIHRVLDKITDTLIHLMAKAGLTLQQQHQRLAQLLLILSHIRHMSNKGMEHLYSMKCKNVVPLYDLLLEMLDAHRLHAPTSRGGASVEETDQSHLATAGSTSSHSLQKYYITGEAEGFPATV

Compound	Potency [1]	Potency [2]	Potency [3]	outcome [4]	Potency [5]	Potency [6]	Potency [7]	Potency [8]	Potency [9]	Potency (Aromatase (Homo sapiens))	Potency [10]	Potency [11]	Potency [12]	Potency [13]	Potency [14]	Potency [15]	Potency [16]	outcome [17]	outcome [18]
CCCCOC(=O)CC(CC(=O)OCCCC)(OC(C)=O)C(=O)OCCCC	inactive	inactive	inactive and 54.5 µM (active)	inactive	inactive	inactive	inactive	inactive	inactive	inactive	inactive								
CC(O)CO (stereo not drawn)	inactive	inactive	inactive and 61.1 µM (active)		inactive	inactive	inactive	inactive	inactive	inactive	inactive	inactive	inactive	inactive	inactive	inactive	inactive		
NC(N)=NC(=O)c1nc(Cl)c(N)nc1N	inactive	inactive	inactive		inactive	inactive	inactive	inactive	inactive	inactive	inactive	inactive	21.1 µM (active) and 54.8 µM (active)	inactive	inactive	inactive	inactive		
CCCC(O)C(CC)CO (stereo not drawn)	inactive	inactive	inactive		inactive	inactive	inactive	inactive	inactive	inactive	inactive	inactive	inactive	inactive	inactive	inactive	inactive		
Cn1c(=O)c2[nH]cnc2n(C)c1=O	inactive				inactive	inactive	inactive and 30.6 µM (active)	inactive	inactive	inactive	inactive		inactive	inactive	inactive	inactive	inactive		
Nc1ccc(S(=O)(=O)c2ccc(N)cc2)cc1	inactive	inactive	inactive		inactive		inactive	inactive	inactive	inactive	inactive	inactive	inactive	inactive	inactive	inactive	inactive		
O=C(O)c1cccnc1	inactive	inactive	inactive		inactive	inactive	inactive	inactive	inactive	inactive	inactive	inactive	inactive						
O=C(c1ccccc1)c1ccccc1	inactive				inactive	inactive		inactive	inactive	inactive	inactive							inactive	inactive
